Source: PubChem
CHO-K1 Ca PAM – counter-screen for M1 PAMs: effect in parental CHO-K1 cells; actives 0.02% (n = 360,000); activation, % at 3 µM; ATP EC20, Fluo-8 calcium fluorescence; 0% at ATP EC20, 100% at ATP max; AID 602247;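 active = activation above the run cutoff, the mean activation of all test compounds plus 3 SD, cut at about 40% in these data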;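 also: peak over basal fluorescence ratio in a 140 s read after ATP addition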
CHRM1 PAM – potentiates human M1 receptor response to acetylcholine | P11229 | CHO-K1 hM1, Fluo-8 calcium fluorescence, ACh EC20; 0% = ACh EC20, 100% = maximal ACh | activation, % at 3 µM | actives 0.088% (n = 360,000); in the data active = activation above about 19%, passing the limit was not always enough
Target sequence (P11229 whole entry, looked up): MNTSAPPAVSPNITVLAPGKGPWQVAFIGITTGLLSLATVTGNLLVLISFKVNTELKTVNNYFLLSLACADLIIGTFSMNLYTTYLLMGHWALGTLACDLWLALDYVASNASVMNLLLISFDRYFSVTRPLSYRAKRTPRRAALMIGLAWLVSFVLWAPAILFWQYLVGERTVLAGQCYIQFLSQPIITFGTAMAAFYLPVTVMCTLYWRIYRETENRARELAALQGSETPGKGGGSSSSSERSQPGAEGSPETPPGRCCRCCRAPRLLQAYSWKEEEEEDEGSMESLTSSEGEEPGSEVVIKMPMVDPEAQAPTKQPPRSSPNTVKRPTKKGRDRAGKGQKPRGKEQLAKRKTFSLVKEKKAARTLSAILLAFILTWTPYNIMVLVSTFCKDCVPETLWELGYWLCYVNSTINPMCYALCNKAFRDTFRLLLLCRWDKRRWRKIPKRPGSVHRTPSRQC
CHO-K1 Ca antag – nonselective inhibitor or artifact in parental CHO-K1 cells. inhibition, % at 3 µM. actives 0.6% (n = 360,000). ATP-induced calcium, Fluo-8 fluorescence;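 active = inhibition above a per-plate cutoff, the plate's mean sample inhibition plus 3 SD, cut at about 24% in these data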
CHRM1 antagonist – antagonists of human M1 muscarinic receptor. actives 1.3% (n = 360,000). CHO-K1 hM1, Fluo-8 calcium fluorescence, ACh EC80 antagonist. inhibition, % at 3 µM. P11229;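 active = percent inhibition above its own plate's cutoff, namely the mean of that plate's compound wells plus 3 SD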;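 also: peak over basal fluorescence ratio during 140 s after agonist addition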
M1 ag – human M1 muscarinic receptor agonism. AID 588814. CHO-K1 hM1, Fluo-8 calcium fluorescence, agonist mode; 0% DMSO, 100% acetylcholine EC100. activation, % at 3 µM. actives 0.33% (n = 360,000);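 active = activation above the run's mean compound activation plus 3 SD, cut at about 16% in these data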;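 also: peak over basal fluorescence ratio within a 140 s kinetic read after compound addition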
CHO-K1 Ca ag – M1 agonist counterscreen hit in parental CHO-K1 cells | Fluo-8 calcium fluorescence; scaled to maximal ATP response, vehicle zero | activation, % at 3 µM | actives 0.48% (n = 360,000); in the data active = activation above about 15%;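 also: untransfected CHO-K1 host cells lacking M1 receptor as counterscreen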
Hits are given with their value; . = inactive. Most compounds without a hit are left out; they make up all but 2.3% or so of the library.

SMILES	CHO-K1 Ca PAM	CHRM1 PAM	CHO-K1 Ca antag	CHRM1 antagonist	M1 ag	CHO-K1 Ca ag
CCc1nnc(SCC(=O)NC2CCCC2)nc1CC	.	.	33	.	.	.
O=C1C=C(c2cnc3ccccc3c2)C[C@@H](c2ccc3c(c2)OCO3)C1	.	.	.	.	.	.
c1ccc(CNc2cncnc2)cc1	.	.	.	.	.	.
Cc1ccc(S(=O)(=O)CCC(=O)NCCN2C(=O)S/C(=C/c3ccc(F)cc3)C2=O)cc1	.	.	26	.	.	.
O=C1NC(=S)NC1(c1ccccc1)c1ccccc1	.	.	.	47	.	.
CC(=O)N1c2ccc(S(=O)(=O)N3CCCCC3)cc2CC1C(=O)NCc1ccccc1C (stereo not drawn)	.	.	.	.	.	.
Cc1c(C(=O)NCc2cccc(C(F)(F)F)c2)sc(=O)n1Cc1cccc(F)c1	.	.	.	.	.	.
CC(=O)Nc1ccc(C(=O)NC2CCSc3ccccc32)cc1 (stereo not drawn)	.	.	.	.	.	.
CCCOc1ccc(C(=O)Nc2ccc3c(c2)OCCO3)cc1	.	.	.	.	.	.
COc1ccc(Cl)cc1-n1c(=S)sc2c(=O)[nH]c(SCC(=O)C(C)(C)C)nc21	.	.	.	.	.	.
Cc1nc2ccc(C(=O)NCCc3c[nH]c4ccccc34)cn2c1N(C)C(=O)CCc1ccccc1	.	.	.	.	.	.
CCCCn1c(N)c(N(CC(C)C)C(=O)C2CCN(S(=O)(=O)c3ccc(C)cc3C)CC2)c(=O)[nH]c1=O	.	.	.	.	.	.
CN1CCN(CC#CCC(O)(c2ccccc2)c2ccccc2)CC1	.	.	.	.	.	.
O=[N+]([O-])c1cccc(/C([O-])=C(/C(=S)Nc2ccccc2)[n+]2ccccc2)c1	.	.	.	.	.	.
O=C(NNC(=O)C1CCCC1)c1cc([N+](=O)[O-])cc([N+](=O)[O-])c1	.	.	.	.	.	.
Cn1c(CCN2CCCCC2)nc2cc(NC(=O)NC3CCCCC3)ccc21	.	.	.	.	.	.
CN(C)c1ccc(/C=C(\C#N)C(=O)c2ccccc2)cc1	.	.	38	76	125	46
CCOc1cccc2cc(C(=O)NCc3cccnc3)c(=O)oc12	.	.	.	.	.	.
CCOc1cccc(OCCOCCN(C)Cc2ccccc2)c1	.	.	.	31.1	.	.
Cc1[nH]c2ccccc2c1C(=O)CN1C(=O)NC(C)(c2ccc(Cl)cc2Cl)C1=O (stereo not drawn)	.	.	.	.	27.1	.
COc1ccc(NCc2ccc(OC)c(Cn3ccnc3)c2)c(OC)c1	.	.	.	34	.	.
NC(=O)c1ccc(NC(=O)c2ccc3c(c2)CCN3S(=O)(=O)c2ccccc2)cc1	.	.	26.4	.	.	.
CN(C)c1ccc(/C=C/C(=O)c2ccc3c(c2)OCO3)cc1	.	.	.	40.9	52.6	45.9
COc1ccccc1OCC(=O)Nc1cc(S(=O)(=O)N2CCOCC2)ccc1N1CCCCC1	.	.	.	.	.	.
O=C(Nc1ccc(N2CCOCC2)cc1)c1cccc(S(=O)(=O)N2CCCCC2)c1	.	.	.	.	.	.
SMILES	CHO-K1 Ca PAM	CHRM1 PAM	CHO-K1 Ca antag	CHRM1 antagonist	M1 ag	CHO-K1 Ca ag
CCN(CCc1ccccc1)c1ccc2c(c1)C1CC2CCN1Cc1ccccc1 (stereo not drawn)	.	.	.	.	.	.
Cc1oc(C(C)(C)C)cc1C(=O)NCc1ccc2c(c1)OCO2	.	.	.	.	.	.
FC(F)(F)c1nc(-c2ccncc2)ncc1-c1nnnn1-c1ccccc1	.	.	.	.	.	.
Cc1ccc(S(=O)(=O)N2CCOCC2)cc1C(=O)NCc1cccs1	.	.	25	.	.	.
CC(C)c1cccc(C(C)C)c1NC(=O)c1ccc(-c2cc(Cl)ccc2Cl)o1	.	.	.	.	.	.
CCN(CC)CCOC(=O)c1c(C)oc2ccc(OC)cc12	.	.	.	25	.	.
O=C(c1ccccc1)c1ccc(O)cc1O	.	.	.	.	.	16.3
Cc1ccc(N(CC(=O)N2CCCCCC2)S(C)(=O)=O)c(C)c1	.	.	.	.	.	.
CCc1nn(CC(=O)NCCC2=CCCCC2)c(=O)c2cc3cc(F)ccc3n12	.	.	.	.	.	.
O=C(CCn1cccc1)NCc1ccc2c(c1)OCO2	.	.	27	.	.	.
CN(Cc1cccc2cnccc12)C(=O)c1cc(COc2ccc(F)cc2F)on1	.	.	.	.	.	.
N#CCCn1c(SCC(=O)N2CCN(S(=O)(=O)c3ccccc3)CC2)nc2ccccc21	.	.	.	64	.	.
CCCOC1CCCN(C(=O)c2cc(Cl)c(Cl)cc2C(=O)O)C1 (stereo not drawn)	.	.	.	51.7	59.7	.
CCc1nonc1NC(=O)c1oc2ccc(C)cc2c1C	.	.	.	45	.	.
OC1CCCCC1	.	.	.	.	.	.
CCc1ccc2c(c1)C(c1ccc([N+](=O)[O-])cc1)=NNC(c1ccc(C)cc1)=N2	.	.	.	.	.	18.2
O=C(CN1CCN(Cc2ccccc2Cl)CC1)N/N=C/c1ccco1	.	.	.	.	.	17
Cc1cccc(C)c1OCC(O)Cn1ccnc1C (stereo not drawn)	.	.	25.6	.	.	.
CSc1nc(-c2ccccc2)c(C#N)c(=O)n1C	.	.	.	.	.	.
C[C@@H]1CN(Cc2nc(-c3cnccn3)no2)C[C@H](C)O1	.	.	.	.	.	24
Cn1c2ccccc2c2cc(/C=N/NC(=O)c3cc(O)ccc3O)ccc21	.	.	24	30	.	.
CC(C)=CCc1c(O)cc2oc3c(CC=C(C)C)c(O)c(O)c(CC=C(C)C)c3c(=O)c2c1O	.	.	24.6	.	.	.
CCN(CC)c1ccc(/C=C(\C#N)C(=O)c2ccc(Br)cc2)cc1	.	.	74	85	178	110
CCc1nc2ccc(C(=O)Nc3cccc(OCC(=O)N(C)C)c3)cn2c1N(C)C(=O)c1ccncc1	.	.	.	.	.	.
NC(=O)C1CCN(Cc2ccc(OCc3ccccc3)cc2)CC1	.	.	.	.	.	.
Cc1ccc(CNC(=O)c2cccnc2Sc2cccc(Cl)c2)cc1	.	.	.	.	22	.
CCOC(=O)c1[nH]ncc1CN1CCCC(C(=O)c2cccc(OC(C)C)c2)C1 (stereo not drawn)	.	.	.	.	.	.
COc1ccc(OCC(=O)Nc2ccc3c(c2)nc(CCN2CCCCC2)n3C)cc1	.	.	.	.	.	.
